Data published in PubChem BioAssay.
For some assays here: Results with a measured potency or affinity are listed apart. Activity calls are given as the source filed them. Unless noted, no rule for the calls is given here.

How the values were obtained:
[1] = antimalarial activity against Dd2 strain (AID 2302;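 active = growth inhibition above 50% at the single 2 µM test dose, taken to imply half-maximal potency below 2 µM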;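 also: 0% = DMSO untreated growth and 100% = chloroquine plus artemisinin killed control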); settings: P. falciparum Dd2 in RBCs, LDH growth readout, 72 h; at 2 µM; stronger effect = higher value
[2] = HepG2 cytotoxicity, primary screen, cytotoxicity control for P. falciparum antimalarial project, cell-based, ATP luminescence (AID 2303;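 active = inhibition above 50%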;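 also: 0% = DMSO wells and 100% = digitonin-killed cells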); settings: HepG2 viability, 24-48 h, at 10 µM, stronger effect = higher value
[3] = target: L-lactate dehydrogenase (Plasmodium falciparum (isolate CDC / Honduras)) (UniProt Q27743); assay: PfLDH activity inhibition – cell lysate, 3D7 strain, counter-screen for P. falciparum growth inhibition project (AID 2304);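 also: 0% = vehicle and 100% = reference inhibitor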; settings: P. falciparum 3D7 crude extract, LDH APAD/NBT absorbance; at 2 µM; stronger effect = higher value
[4] = inhibition of 3D7 malaria parasite growth – strain 3D7 (AID 2306);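 also: 0% = DMSO wells and 100% = chloroquine plus artemisinin control wells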; settings: P. falciparum 3D7 erythrocytic growth, LDH absorbance, 72 h; at 2 µM; stronger effect = higher value
[5] = target: Calcium-dependent protein kinase 1 (Plasmodium falciparum (isolate 3D7)) (UniProt P62344); assay: PfCDPK1 kinase inhibitors, biochemical, TCAMS library (AID 1159585; cut-off not given, nearly all actives have IC50 up to about 0.98 µM;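 also: inhibitors leave more ATP so luminescence rises with inhibition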); settings: recombinant PfCDPK1, Kinase-Glo ATP depletion luminescence
[6] = target: Plasmodium falciparum protein kinase 6 (PK6, PF3D7_1337100) (UniProt Q8IDW1); assay: PfPK6 kinase inhibitors, biochemical, TCAMS library (AID 1159586); settings: recombinant PfPK6, Kinase-Glo ATP depletion luminescence
[7] = target: Protein kinase 7 (PK7), Plasmodium falciparum 3D7 (PF3D7_0213400) (UniProt Q7YTF7); assay: inhibition of Plasmodium PK7 catalytic activity – biochemical, TCAMS antimalarial set, Kinase-Glo luminescence (AID 1159587); settings: recombinant PfPK7, Kinase-Glo ATP depletion luminescence
[8] = target: Calcium-dependent protein kinase 4 (Plasmodium falciparum (isolate 3D7)) (UniProt Q8IBS5); assay: PfCDPK4 kinase inhibitors, biochemical, TCAMS library (AID 1159588; cut-off not given, nearly all actives have IC50 up to about 0.91 µM); settings: recombinant PfCDPK4, Kinase-Glo ATP depletion luminescence
Sequence of Calcium-dependent protein kinase 4 (Plasmodium falciparum (isolate 3D7)) (Q8IBS5 whole entry, looked up): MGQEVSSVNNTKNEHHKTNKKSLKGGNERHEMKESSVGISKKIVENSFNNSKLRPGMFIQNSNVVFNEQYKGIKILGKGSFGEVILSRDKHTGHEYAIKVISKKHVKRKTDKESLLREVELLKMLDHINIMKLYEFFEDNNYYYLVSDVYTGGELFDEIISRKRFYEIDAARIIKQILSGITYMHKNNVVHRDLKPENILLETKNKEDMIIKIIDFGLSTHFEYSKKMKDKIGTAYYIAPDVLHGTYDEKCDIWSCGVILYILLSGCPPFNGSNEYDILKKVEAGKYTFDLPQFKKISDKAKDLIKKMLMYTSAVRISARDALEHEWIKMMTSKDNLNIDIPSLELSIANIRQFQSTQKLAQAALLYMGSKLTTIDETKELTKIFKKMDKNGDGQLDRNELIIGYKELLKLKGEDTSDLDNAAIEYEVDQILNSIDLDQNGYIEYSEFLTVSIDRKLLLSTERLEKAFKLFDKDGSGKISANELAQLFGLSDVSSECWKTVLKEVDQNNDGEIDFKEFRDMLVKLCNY

Sequence of L-lactate dehydrogenase (Plasmodium falciparum (isolate CDC / Honduras)) (Q27743 whole entry, looked up): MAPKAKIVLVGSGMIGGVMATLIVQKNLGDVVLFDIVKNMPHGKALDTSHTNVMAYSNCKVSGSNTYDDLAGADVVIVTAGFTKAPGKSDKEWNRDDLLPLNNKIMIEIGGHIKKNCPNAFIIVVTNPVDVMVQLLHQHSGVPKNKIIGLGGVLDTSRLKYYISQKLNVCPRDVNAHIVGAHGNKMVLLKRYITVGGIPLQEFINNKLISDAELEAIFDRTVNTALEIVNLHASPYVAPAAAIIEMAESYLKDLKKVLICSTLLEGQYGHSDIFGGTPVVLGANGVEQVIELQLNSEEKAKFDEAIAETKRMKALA
Sequence of Plasmodium falciparum protein kinase 6 (PK6, PF3D7_1337100) (Q8IDW1 1-305): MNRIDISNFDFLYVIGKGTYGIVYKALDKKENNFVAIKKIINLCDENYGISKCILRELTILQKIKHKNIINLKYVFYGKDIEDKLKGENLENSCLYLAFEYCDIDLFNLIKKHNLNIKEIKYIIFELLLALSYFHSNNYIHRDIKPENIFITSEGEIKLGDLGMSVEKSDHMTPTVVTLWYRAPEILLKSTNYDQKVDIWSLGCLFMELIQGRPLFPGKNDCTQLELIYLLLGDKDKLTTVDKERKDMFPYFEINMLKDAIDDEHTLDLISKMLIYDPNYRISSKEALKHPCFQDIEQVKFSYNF
Sequence of Calcium-dependent protein kinase 1 (Plasmodium falciparum (isolate 3D7)) (P62344 whole entry, looked up): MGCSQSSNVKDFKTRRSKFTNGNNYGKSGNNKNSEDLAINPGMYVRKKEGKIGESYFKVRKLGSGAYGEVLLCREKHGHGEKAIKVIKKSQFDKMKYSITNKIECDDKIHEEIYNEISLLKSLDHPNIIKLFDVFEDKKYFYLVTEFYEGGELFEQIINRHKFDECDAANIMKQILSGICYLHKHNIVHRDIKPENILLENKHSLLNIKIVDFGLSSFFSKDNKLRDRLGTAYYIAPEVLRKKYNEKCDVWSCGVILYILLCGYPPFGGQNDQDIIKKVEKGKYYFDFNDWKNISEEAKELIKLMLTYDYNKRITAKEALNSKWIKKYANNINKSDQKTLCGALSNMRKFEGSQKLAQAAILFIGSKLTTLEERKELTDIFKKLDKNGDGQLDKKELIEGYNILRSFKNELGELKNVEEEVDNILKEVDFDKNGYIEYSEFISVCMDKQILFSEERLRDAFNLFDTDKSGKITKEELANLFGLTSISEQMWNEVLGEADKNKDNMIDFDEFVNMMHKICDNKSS
Sequence of Protein kinase 7 (PK7), Plasmodium falciparum 3D7 (PF3D7_0213400) (Q7YTF7 1-343): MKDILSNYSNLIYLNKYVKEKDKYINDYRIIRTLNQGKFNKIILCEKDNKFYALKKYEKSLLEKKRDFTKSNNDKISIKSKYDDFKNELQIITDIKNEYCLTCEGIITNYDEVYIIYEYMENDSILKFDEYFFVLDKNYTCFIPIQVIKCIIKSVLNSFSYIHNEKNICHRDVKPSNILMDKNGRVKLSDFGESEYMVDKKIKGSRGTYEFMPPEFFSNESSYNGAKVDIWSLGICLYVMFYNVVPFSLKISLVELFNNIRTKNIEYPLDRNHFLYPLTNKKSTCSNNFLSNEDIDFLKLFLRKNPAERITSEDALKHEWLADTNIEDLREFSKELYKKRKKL

| Structure (SMILES) | growth inhibition [1] | inhibition [2] | inhibition [3] | growth inhibition [4] | outcome [5] | outcome [6] | outcome [7] | outcome [8] |
| --- | --- | --- | --- | --- | --- | --- | --- | --- |
| Cc1cc(N[C@@H](CC(C)C)C(=O)Nc2ccccc2)nc(NCCc2ccccc2)n1 | 87% (active) | -4% (inactive) | -1% (inactive) | 100% (active) | inactive | inactive | inactive | inactive |
| COC(=O)c1ccc(C2OC3(C(=O)c4ccccc4C3=O)C(OC)=C2Cl)cc1C(C)=O (configuration not stated) | 85% (active) | -3% (inactive) | -2% (inactive) | 99% (active) | inactive | inactive | inactive | inactive |
| O=C(Nc1cccc(-c2ccc(-c3nc4ccc(C(F)(F)F)cc4[nH]3)cc2)c1)Nc1ccc(F)c(F)c1F | 99% (active) | 45% (inactive) | -2% (inactive) | 102% (active) | inactive | inactive | inactive | inactive |
| N#Cc1cccc(Nc2nccc(NCC(O)c3ccc(C(F)(F)F)cc3)n2)c1 (configuration not stated) | 98% (active) | 23% (inactive) | 4% (inactive) | 102% (active) | inactive | inactive | inactive | inactive |
